Data published in PubChem BioAssay (NCI).
Values joined by “and” are separate entries in the source; they are usually repeats but may differ in a detail not shown here. Equal entries are not always repeated. About 83,000 compounds went through this panel and 20% of them were active in at least one assay; those are over-represented in the sample as a whole.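 Note: values are percent growth. 100 is the growth of untreated cells, values between 100 and 0 indicate rising inhibition; between -100 and 0 indicates cell death.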 Active and inactive are the calls of the source. Rule for the calls: active = growth percent below 10; inactive = the rest.

Key:
Test in all cases: NCI-60 one-dose screen, 48 h (100 = growth as untreated, 0 = no growth, -100 = all killed)
Conditions in all cases: 10 µM unless noted
HT29 colon = system: HT29 colon
SNB-75 CNS = system: SNB-75 CNS
SNB-19 CNS = system: SNB-19 CNS
PC-3 prostate = system: PC-3 prostate
SK-MEL-5 melanoma = system: SK-MEL-5 melanoma
LOX IMVI melanoma = system: LOX IMVI melanoma
SK-MEL-28 melanoma = system: SK-MEL-28 melanoma
HCT-15 colon = system: HCT-15 colon
U251 CNS = system: U251 CNS
UACC-62 melanoma = system: UACC-62 melanoma

N=C1N=C(N)CS1
growth (HT29 colon): 105% (inactive) | growth (SNB-75 CNS): 92.1% (inactive) | growth (SNB-19 CNS): 104% (inactive) | growth (PC-3 prostate): 101% (inactive) | growth (SK-MEL-5 melanoma): 98.4% (inactive) | growth (LOX IMVI melanoma): 107% (inactive) | growth (SK-MEL-28 melanoma): 109% (inactive)

Nc1n[nH]c(=S)n1-c1ccc(Cl)cc1
growth (HCT-15 colon): 99.3% (inactive) | growth (SNB-75 CNS): 82% (inactive) | growth (SNB-19 CNS): 99.4% (inactive) | growth (U251 CNS): 98.1% (inactive) | growth (PC-3 prostate): 97.1% (inactive) | growth (SK-MEL-5 melanoma): 105% (inactive) | growth (UACC-62 melanoma): 96.2% (inactive) | growth (LOX IMVI melanoma): 94.6% (inactive) | growth (SK-MEL-28 melanoma): 101% (inactive)

CN(C)c1ccc(C(Cc2ccc3ccccc3n2)Cc2ccc3ccccc3n2)cc1
growth (HCT-15 colon): 51.1% (inactive) and 78.8% (inactive) | growth (SNB-75 CNS): 110% (inactive) and 88.5% (inactive) | growth (SNB-19 CNS): 61% (inactive) and 89.3% (inactive) | growth (U251 CNS): 43.5% (inactive) and 81.2% (inactive) | growth (PC-3 prostate): 16% (inactive) and 61.5% (inactive) | growth (SK-MEL-5 melanoma): 19.8% (inactive) and 76.7% (inactive) | growth (UACC-62 melanoma): 44.5% (inactive) and 73% (inactive) | growth (LOX IMVI melanoma): 31.3% (inactive) and 81.8% (inactive) | growth (SK-MEL-28 melanoma): 74.9% (inactive) and 92.8% (inactive)

CC(=O)c1ccc2c(c1)N(CCCN1CCN(CCO)CC1)c1ccccc1S2
growth (HCT-15 colon): 38.2% (inactive) and -17.3% (active) | growth (SNB-75 CNS): 67% (inactive) and -12.1% (active) | growth (SNB-19 CNS): 114% (inactive) and 46.4% (inactive) | growth (U251 CNS): 85.7% (inactive) and 20.6% (inactive) | growth (PC-3 prostate): 69.7% (inactive) and 24.2% (inactive) | growth (SK-MEL-5 melanoma): 88.9% (inactive) and -99.1% (active) | growth (UACC-62 melanoma): 95.8% (inactive) and -58.7% (active) | growth (LOX IMVI melanoma): 80.1% (inactive) and -85.2% (active) | growth (SK-MEL-28 melanoma): 77.9% (inactive) and -91.7% (active)

CNC(=O)c1cccnc1
growth (HCT-15 colon): 103% (inactive) | growth (SNB-75 CNS): 92.5% (inactive) | growth (SNB-19 CNS): 105% (inactive) | growth (PC-3 prostate): 96.9% (inactive) | growth (SK-MEL-5 melanoma): 107% (inactive) | growth (UACC-62 melanoma): 113% (inactive) | growth (LOX IMVI melanoma): 92.9% (inactive) | growth (SK-MEL-28 melanoma): 116% (inactive)

CSc1nc(Br)nc2ncn(C3CC(Oc4ccc(C)cc4)C(COc4ccc(C)cc4)O3)c12 (stereo unspecified)
growth (UACC-62 melanoma): 84.5% [100 µM] (inactive) and -65.3% [100 µM] (active)

O=[N+]([O-])c1ccc2nc3c4ccccc4c4ccccc4c3nc2c1
growth (HCT-15 colon): 80.8% (inactive) | growth (SNB-75 CNS): 74.4% (inactive) | growth (SNB-19 CNS): 89.2% (inactive) | growth (PC-3 prostate): 55.1% (inactive) | growth (SK-MEL-5 melanoma): 76.8% (inactive) | growth (UACC-62 melanoma): 86.7% (inactive) | growth (LOX IMVI melanoma): 30.8% (inactive) | growth (SK-MEL-28 melanoma): 113% (inactive)

NC(Cc1ccc(S(=O)(=O)O)cc1)C(=O)NC(Cc1ccc(S(=O)(=O)O)cc1)C(=O)NC(Cc1ccc(S(=O)(=O)O)cc1)C(=O)NC(Cc1ccc(S(=O)(=O)O)cc1)C(=O)O (stereo unspecified)
growth (UACC-62 melanoma): 86.3% [100 µM] (inactive) and 93.4% [100 µM] (inactive)

CCCCCCCCCC(=O)CC(=O)c1c(O)cc(O)cc1O
growth (UACC-62 melanoma): -97.6% [75 µM] (active) and -88.4% [75 µM] (active)

COC(=O)C(=O)C(C(=O)C(=O)Nc1nc2ccc(C)cc2s1)c1nc2ccc([N+](=O)[O-])cc2[nH]c1=O (stereo unspecified)
growth (UACC-62 melanoma): 61.1% [100 µM] (inactive) and 52.2% [100 µM] (inactive)

COc1c2c(c3c(c1OC)c(=O)c1ccccc1n3C)OCO2
growth (UACC-62 melanoma): 58.8% [100 µM] (inactive)

CC(C)=CCc1c(OC(=O)c2c(C)cc(O)cc2O)cc(CO)c(CO)c1O
growth (UACC-62 melanoma): -76.6% [100 µM] (active) and -100% [100 µM] (active)

O=C(O)c1n[nH]nc1Cl
growth (UACC-62 melanoma): 43.6% [100 µM] (inactive) and 103% [100 µM] (inactive)

C=C1C(=O)O[C@H]2C[C@@]3(C)[C@H](O)CCC(=C)[C@@H]3[C@@H](OC(C)=O)[C@H]12
growth (UACC-62 melanoma): -98.5% [100 µM] (active) and -92.2% [100 µM] (active)

Cc1ccc(OCC2OC(n3cnc4nc(N)nc(Cl)c43)CC2Oc2ccc(C)cc2)cc1 (stereo unspecified)
growth (UACC-62 melanoma): 50.4% [100 µM] (inactive) and -64% [100 µM] (active)

CCOc1cc2c(cc1O)/C(=N/NS(=O)(=O)c1ccc(C)cc1)C[C@@H]1[C@@H]2CC[C@]2(C)[C@@H](O)CC[C@@H]12
growth (UACC-62 melanoma): -88.9% [100 µM] (active)

NC(N)=Nc1ccc(CC(N)C(=O)O)cc1 (stereo unspecified)
growth (UACC-62 melanoma): 89% [12.5 µM] (inactive) and 94.1% [12.5 µM] (inactive)

COc1ccc(/C=C2/NC(=S)N=C2Cl)cc1
growth (UACC-62 melanoma): 82.8% [100 µM] (inactive) and 23.4% [100 µM] (inactive)

Cc1coc2c1C(OC(=O)C(C)C)C1(C)C(C)CCC(O)C1C2=O (stereo unspecified)
growth (UACC-62 melanoma): 39% [100 µM] (inactive) and 18.7% [100 µM] (inactive)

NC(=O)CC1OC(=O)Cc2cc3c(c(O)c21)C(=O)c1c(O)cccc1C3=O (stereo unspecified)
growth (UACC-62 melanoma): 67.9% [100 µM] (inactive)

COc1cc([C@H]2OC[C@@H]3C(c4cc(OC)c5c(c4)OCO5)OC[C@H]23)cc(OC)c1OC (stereo partly specified)
growth (UACC-62 melanoma): 66.5% [100 µM] (inactive) and 25.8% [100 µM] (inactive)

Cc1ccc(C)c(NC(=O)/C(=N\N)C(c2cnc3ccc([N+](=O)[O-])cc3n2)[N+](=O)[O-])c1 (stereo unspecified)
growth (UACC-62 melanoma): 46.3% [100 µM] (inactive) and 15.7% [100 µM] (inactive)

N#C/C=C1\C=CC(O)C(O)C1OC1OC(CO)C(O)C(O)C1O (stereo unspecified)
growth (UACC-62 melanoma): 95% [100 µM] (inactive) and 88.4% [100 µM] (inactive)

Cc1ccc(OCC2OC(n3cnc4c(Cl)nc(Cl)nc43)CC2Oc2ccc(C)cc2)cc1 (stereo unspecified)
growth (UACC-62 melanoma): -90.8% [100 µM] (active) and -89.2% [100 µM] (active)

O=C1C=CC=C/C1=C1\N=C(c2ccccc2OCC(=O)c2ccc(Br)cc2)SS1
growth (UACC-62 melanoma): 48.5% [100 µM] (inactive) and 35.3% [100 µM] (inactive)

CCCCC1C(=O)N(c2ccc(S(=O)(=O)Nc3ccccn3)cc2)N(c2ccc(O)c(C(=O)O)c2)C1=O (stereo unspecified)
growth (UACC-62 melanoma): 105% [100 µM] (inactive) and 96.1% [100 µM] (inactive)

COc1cc2c(c3c1c(=O)c1ccccc1n3C)C=C([N+](=O)[O-])C(C)(C)O2
growth (UACC-62 melanoma): -21.5% [100 µM] (active) and -100% [100 µM] (active)

CN(C)c1ccc(/C=N/n2c(-c3ccccc3)nc3ccccc3c2=O)cc1
growth (UACC-62 melanoma): 47.5% [100 µM] (inactive) and 13.6% [100 µM] (inactive)

N#Cc1n[nH]n(-c2ccccc2)c1=O
growth (UACC-62 melanoma): 91.7% [100 µM] (inactive) and 100% [100 µM] (inactive)

CCOC(=O)c1cc(C)nc2c1c(=O)n(-c1ccccc1)c(=O)n2CCCCN1CCN(c2ncccn2)CC1
growth (UACC-62 melanoma): 97.1% [100 µM] (inactive) and 82.3% [100 µM] (inactive)

C=C(C)C1CC2(C)C(C)CC(OC(=O)/C(C)=C\C)CC2C(OC(=O)/C(C)=C\C)C1O (stereo unspecified)
growth (UACC-62 melanoma): 5.5% [100 µM] (active)

C[C@@H]1CC[C@H]2C(C)(C)[C@H]3C[C@@]12CC[C@@]3(C)O
growth (UACC-62 melanoma): 80.1% [100 µM] (inactive) and 6.26% [100 µM] (active)

C=C(CCC(C(=O)O)C1CCC2(C)C3=C(CCC12C)C1(C)CCC(O)C(C)(C)C1CC3)C(C)C (stereo unspecified)
growth (UACC-62 melanoma): -50.9% [100 µM] (active) and -100% [100 µM] (active)

Cc1ccc(/C=N/Nc2cnccn2)s1
growth (UACC-62 melanoma): 58.8% [100 µM] (inactive) and 98.5% [100 µM] (inactive)

COc1cc2oc3c(c(=O)c2c(O)c1/C=C/C(C)C)CCC(C)(C)Oc1cc(O)ccc1-3
growth (UACC-62 melanoma): -23.1% [100 µM] (active) and -100% [100 µM] (active)

COc1cc([C@H]2OC[C@H]3[C@@H]2CO[C@@H]3c2cc(OC)c3c(c2)OCO3)cc(OC)c1OC
growth (UACC-62 melanoma): 43.3% [100 µM] (inactive) and 24% [100 µM] (inactive)

N#CC1(C#N)N[C@@H](c2ccsc2)[C@H]2C(=O)N(c3ccccc3)C(=O)[C@H]21
growth (UACC-62 melanoma): 23.2% [100 µM] (inactive) and 0.172% [100 µM] (active)

O=C1NC(N/N=C\c2ccccc2)=N/C1=C/c1ccccc1
growth (UACC-62 melanoma): -53.2% [100 µM] (active) and -100% [100 µM] (active)

CCOc1cc2c(cc1O)C=C[C@@H]1[C@@H]2CC[C@]2(C)[C@@H](O)CC[C@@H]12
growth (UACC-62 melanoma): -65.7% [100 µM] (active) and -100% [100 µM] (active)

COc1ccc(OC)c(N(CN2C(=O)CCC2C(=O)O)C(C)=O)c1 (stereo unspecified)
growth (UACC-62 melanoma): 80.4% [100 µM] (inactive) and 103% [100 µM] (inactive)

Clc1c(Cl)c(Cl)c2nn(C3CCCO3)nc2c1Cl (stereo unspecified)
growth (UACC-62 melanoma): -16.1% [100 µM] (active) and -100% [100 µM] (active)

CC1CC2(OC2C)C(=O)OC2CCN(C)C/C=C(/COC(=O)C1(C)O)C2=O (stereo unspecified)
growth (UACC-62 melanoma): 89.6% [100 µM] (inactive) and 94.3% [100 µM] (inactive)

C=CC1=C(C)C2=NC1=CC1=NC(=C(CC)/C1=C\O)C=C1N=C3C(=C1C)C(=O)[C@H](C(=O)OC)C3=C1NC(=C2)[C@@H](C)[C@@H]1CCC(=O)O
growth (UACC-62 melanoma): -28.7% [100 µM] (active) and 0.467% [100 µM] (active)

COC(=O)/C=C\C(C#N)(C#N)N=Cc1ccsc1
growth (UACC-62 melanoma): -87.5% [100 µM] (active) and -74.6% [100 µM] (active)

C=C1CC2(C)CCC(OC(=O)C3(C)OC3C)C(C)(OC(C)=O)C2CC1=C(C)C (stereo unspecified)
growth (UACC-62 melanoma): 75.8% [100 µM] (inactive) and 12.7% [100 µM] (inactive)

CC1OC(Oc2c(-c3cc(O)c(O)c(O)c3)oc3cc(O)cc(O)c3c2=O)C(O)C(O)C1O (stereo unspecified)
growth (UACC-62 melanoma): 59.6% [100 µM] (inactive) and -60.3% [100 µM] (active)

Nc1ccn(C2OC(CO)C(O)C2O)c(=O)n1 (stereo unspecified)
growth (SK-MEL-28 melanoma): 58.1% (inactive) and 105% (inactive) and 110% (inactive)
